Laboratory results from the supplement of paper PMC10849652.
Of roughly 8,800 targets only a part is listed; those with a hit were picked by preference. About 0.5% of all pairs of compound and target were hits.

Assays:
Assay in all cases: log2 fold change, soluble protein after heating vs DMSO (PISA); higher = thermal stabilisation; K562 lysate, 10 uM; active = over 0.2 and 3.5 SD of the protein, either way, in both replicates (recomputed)
lapatinib = compound: CS(=O)(=O)CCNCc1ccc(-c2ccc3ncnc(Nc4ccc(OCc5cccc(F)c5)c(Cl)c4)c3c2)o1 [lapatinib]
Method in brief: (§1)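 Thermal stability, expressed as log-two fold change relative to solvent controls, is given from duplicates. Crude K562 extract in PBS pH 7.4 with 1 mM MgCl2, at 1 mg/mL protein, was treated with 10 μM compound for 30 min and heated in aliquots for 3 min across 48°C-58°C. After pooling, adjustment to 0.5% NP-40 at 4°C and centrifugation at 21,000xg for 90 min, supernatant protein was measured by TMTpro 16plex LC-MS/MS with channel sums equalised.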

pictilisib = compound: CS(=O)(=O)N1CCN(Cc2cc3nc(-c4cccc5[nH]ncc45)nc(N4CCOCC4)c3s2)CC1 [pictilisib]
Method in brief: as §1

crizotinib = compound: C[C@@H](Oc1cc(-c2cnn(C3CCNCC3)c2)cnc1N)c1c(Cl)ccc(F)c1Cl [crizotinib]
Method in brief: as §1

[1] = compound: C[C@H](C1=CC=C(C=C1)C(=O)NC2=C3C=CNC3=NC=C2)N
Method in brief: as §1

duvelisib = compound: C[C@H](Nc1ncnc2nc[nH]c12)c1cc2cccc(Cl)c2c(=O)n1-c1ccccc1 [duvelisib]
Method in brief: as §1

gandotinib = compound: Cc1cc(Nc2cc(CN3CCOCC3)c3nc(C)c(Cc4ccc(Cl)cc4F)n3n2)n[nH]1 [gandotinib]
Method in brief: as §1

tozasertib = compound: Cc1cc(Nc2cc(N3CCN(C)CC3)nc(Sc3ccc(NC(=O)C4CC4)cc3)n2)n[nH]1 [tozasertib]
Method in brief: as §1

doramapimod = compound: Cc1ccc(-n2nc(C(C)(C)C)cc2NC(=O)Nc2ccc(OCCN3CCOCC3)c3ccccc23)cc1 [doramapimod]
Method in brief: as §1

bafetinib = compound: Cc1ccc(NC(=O)c2ccc(CN3CC[C@H](N(C)C)C3)c(C(F)(F)F)c2)cc1Nc1nccc(-c2cncnc2)n1 [bafetinib]
Method in brief: as §1

[2] = compound: Cc1cccc(CC(=O)N2CCc3c2ccc(-c2cn(C)c4ncnc(N)c24)c3F)n1
Method in brief: as §1

nilotinib = compound: Cc1cn(-c2cc(NC(=O)c3ccc(C)c(Nc4nccc(-c5cccnc5)n4)c3)cc(C(F)(F)F)c2)cn1 [nilotinib]
Method in brief: as §1

[3] = compound: Cc1nc(Nc2n[nH]c3c2CN(C(=O)N[C@H](CN(C)C)c2ccccc2)C3(C)C)c2sccc2n1
Method in brief: as §1

dasatinib = compound: Cc1nc(Nc2ncc(C(=O)Nc3c(C)cccc3Cl)s2)cc(N2CCN(CCO)CC2)n1 [dasatinib]
Method in brief: as §1

[4] = compound: Cc1ncc(-c2ccnc(Nc3ccc(S(C)(=O)=O)cc3)n2)n1C(C)C
Method in brief: as §1

[5] = compound: Cn1cc(-c2ccc3c(c2)CCN3C(=O)Cc2cccc(C(F)(F)F)c2)c2c(N)ncnc21
Method in brief: as §1

quisinostat = compound: Cn1cc(CNCC2CCN(c3ncc(C(=O)NO)cn3)CC2)c2ccccc21 [quisinostat]
Method in brief: as §1

tipifarnib = compound: Cn1cncc1[C@@](N)(c1ccc(Cl)cc1)c1ccc2c(c1)c(-c1cccc(Cl)c1)cc(=O)n2C [tipifarnib]
Method in brief: as §1

[6] = compound: NC(=O)Nc1cc(-c2cccc(F)c2)sc1C(=O)N[C@H]1CCCNC1
Method in brief: as §1

[7] = compound: NC(=O)c1cnc(N[C@@H]2CCCC[C@@H]2N)nc1Nc1cccc(-n2nccn2)c1
Method in brief: as §1

[8] = compound: NC1(c2ccc(-c3nc4ccn5c(=O)[nH]nc5c4cc3-c3ccccc3)cc2)CCC1
Method in brief: as §1

Measured: log2 fold change

HMGB2 (UniProt P26583)
UniProt P26583, sequence (P26583 whole entry, looked up): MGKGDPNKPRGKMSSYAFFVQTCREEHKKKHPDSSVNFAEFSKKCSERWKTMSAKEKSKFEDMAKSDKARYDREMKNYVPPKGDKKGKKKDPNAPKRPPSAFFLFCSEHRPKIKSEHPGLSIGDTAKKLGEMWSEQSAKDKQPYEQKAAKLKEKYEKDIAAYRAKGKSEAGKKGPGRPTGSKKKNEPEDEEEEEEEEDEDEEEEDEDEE
inactive: lapatinib 0.006 | pictilisib 0.021 | crizotinib 0.052 | duvelisib -0.01 | gandotinib -0.16 | tozasertib -0.022 | doramapimod -0.088 | bafetinib 0.14 | nilotinib 0.045 | [3] -0.042 | dasatinib 0.057 | [4] 0.077 | [5] 0.018 | quisinostat 0.065 | tipifarnib 0.033 | [6] -0.014 | [7] -0.018 | [8] 0
active: [1] 0.266 | [2] -0.244

IMMT (UniProt Q16891)
inactive: lapatinib -0.058 | pictilisib 0.001 | crizotinib -0.049 | [1] -0.006 | duvelisib -0.039 | gandotinib -0.134 | tozasertib 0.02 | doramapimod 0.011 | bafetinib -0.053 | [2] 0.023 | nilotinib -0.009 | [3] 0.016 | dasatinib -0.075 | [4] 0.037 | [5] 0.01 | quisinostat 0.041 | tipifarnib -0.005 | [6] -0.007 | [7] -0.017 | [8] -0.035

GOLGA1 (UniProt Q92805)
UniProt Q92805, sequence (Q92805 whole entry, looked up): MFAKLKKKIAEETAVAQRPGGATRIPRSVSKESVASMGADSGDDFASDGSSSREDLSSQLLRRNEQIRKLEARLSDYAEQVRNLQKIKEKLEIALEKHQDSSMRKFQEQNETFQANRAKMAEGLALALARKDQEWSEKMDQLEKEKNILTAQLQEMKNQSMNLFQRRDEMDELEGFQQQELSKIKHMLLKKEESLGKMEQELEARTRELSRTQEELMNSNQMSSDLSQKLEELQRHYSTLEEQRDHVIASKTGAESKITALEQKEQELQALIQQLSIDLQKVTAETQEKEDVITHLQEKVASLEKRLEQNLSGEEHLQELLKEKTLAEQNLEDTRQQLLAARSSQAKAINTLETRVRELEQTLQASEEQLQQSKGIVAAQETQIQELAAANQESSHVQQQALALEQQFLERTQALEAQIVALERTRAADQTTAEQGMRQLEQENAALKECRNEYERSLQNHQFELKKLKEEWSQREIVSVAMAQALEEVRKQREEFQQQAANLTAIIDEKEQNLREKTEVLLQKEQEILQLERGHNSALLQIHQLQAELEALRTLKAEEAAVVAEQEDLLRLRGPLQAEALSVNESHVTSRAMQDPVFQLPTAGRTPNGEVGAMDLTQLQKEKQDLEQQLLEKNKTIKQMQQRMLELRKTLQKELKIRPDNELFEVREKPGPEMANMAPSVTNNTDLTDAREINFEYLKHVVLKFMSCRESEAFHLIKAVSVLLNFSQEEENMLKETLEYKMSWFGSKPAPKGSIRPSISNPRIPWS
inactive: pictilisib 0.007 | crizotinib 0.012 | [1] 0.056 | duvelisib -0.101 | gandotinib 0.024 | tozasertib -0.087 | doramapimod 0.001 | bafetinib -0.066 | [2] -0.025 | nilotinib 0.033 | [3] -0.009 | dasatinib -0.026 | [4] -0.015 | [5] 0.022 | quisinostat -0.073 | tipifarnib -0.099 | [6] 0.042 | [7] 0.106 | [8] 0.004
active: lapatinib -0.406

GSE1 (UniProt Q14687)
inactive: lapatinib 0.006 | pictilisib -0.032 | crizotinib -0.014 | [1] -0.073 | duvelisib -0.015 | gandotinib 0.011 | tozasertib 0.008 | doramapimod -0.019 | bafetinib -0.006 | [2] 0.051 | nilotinib -0.017 | [3] 0.007 | dasatinib -0.064 | [4] 0.036 | [5] -0.005 | quisinostat -0.093 | tipifarnib -0.02 | [6] 0.059 | [7] 0.012 | [8] 0.029

HDAC3 (UniProt O15379)
UniProt O15379, sequence (O15379 whole entry, looked up): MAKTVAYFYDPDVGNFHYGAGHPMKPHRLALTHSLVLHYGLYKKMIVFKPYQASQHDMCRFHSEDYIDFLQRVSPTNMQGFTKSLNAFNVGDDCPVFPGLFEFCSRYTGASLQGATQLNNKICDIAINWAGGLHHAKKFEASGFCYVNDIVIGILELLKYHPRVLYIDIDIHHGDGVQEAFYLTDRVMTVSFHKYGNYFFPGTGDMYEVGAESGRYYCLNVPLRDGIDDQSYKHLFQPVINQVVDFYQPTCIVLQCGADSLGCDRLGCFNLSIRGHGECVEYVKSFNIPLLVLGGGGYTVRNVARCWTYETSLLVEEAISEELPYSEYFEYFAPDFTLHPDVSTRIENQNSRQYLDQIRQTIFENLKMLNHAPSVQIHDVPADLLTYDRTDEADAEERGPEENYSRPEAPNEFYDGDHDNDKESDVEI
inactive: lapatinib 0.02 | pictilisib 0.008 | crizotinib 0.015 | [1] 0.076 | duvelisib -0.067 | gandotinib -0.015 | tozasertib 0.054 | doramapimod -0.024 | bafetinib -0.005 | [2] -0.045 | nilotinib -0.079 | [3] -0.019 | dasatinib 0.04 | [4] -0.026 | [5] 0.007 | quisinostat -0.004 | tipifarnib -0.102 | [6] 0.038 | [7] -0.004 | [8] -0.049

KIAA0930 isoform 2 (UniProt Q6ICG6)
inactive: lapatinib -0.068 | pictilisib 0.016 | crizotinib -0.067 | [1] -0.121 | duvelisib -0.037 | gandotinib 0.055 | tozasertib -0.015 | doramapimod 0.055 | bafetinib -0.051 | [2] 0.191 | nilotinib -0.041 | [3] 0.05 | dasatinib 0.202 | [4] -0.109 | [5] -0.021 | quisinostat 0.03 | tipifarnib -0.037 | [6] -0.026 | [7] -0.047

IRAK4 (UniProt Q9NWZ3)
inactive: lapatinib -0.021 | pictilisib -0.018 | crizotinib 0.175 | [1] 0.012 | duvelisib 0.026 | gandotinib -0.082 | tozasertib 0 | doramapimod 0.011 | bafetinib -0.013 | [2] 0.012 | nilotinib -0.115 | [3] 0.065 | dasatinib 0.051 | [4] -0.012 | [5] 0.023 | quisinostat -0.066 | tipifarnib -0.044 | [7] 0.028 | [8] 0
active: [6] 0.413

INTS7 (UniProt Q9NVH2)
UniProt Q9NVH2, sequence (Q9NVH2 whole entry, looked up): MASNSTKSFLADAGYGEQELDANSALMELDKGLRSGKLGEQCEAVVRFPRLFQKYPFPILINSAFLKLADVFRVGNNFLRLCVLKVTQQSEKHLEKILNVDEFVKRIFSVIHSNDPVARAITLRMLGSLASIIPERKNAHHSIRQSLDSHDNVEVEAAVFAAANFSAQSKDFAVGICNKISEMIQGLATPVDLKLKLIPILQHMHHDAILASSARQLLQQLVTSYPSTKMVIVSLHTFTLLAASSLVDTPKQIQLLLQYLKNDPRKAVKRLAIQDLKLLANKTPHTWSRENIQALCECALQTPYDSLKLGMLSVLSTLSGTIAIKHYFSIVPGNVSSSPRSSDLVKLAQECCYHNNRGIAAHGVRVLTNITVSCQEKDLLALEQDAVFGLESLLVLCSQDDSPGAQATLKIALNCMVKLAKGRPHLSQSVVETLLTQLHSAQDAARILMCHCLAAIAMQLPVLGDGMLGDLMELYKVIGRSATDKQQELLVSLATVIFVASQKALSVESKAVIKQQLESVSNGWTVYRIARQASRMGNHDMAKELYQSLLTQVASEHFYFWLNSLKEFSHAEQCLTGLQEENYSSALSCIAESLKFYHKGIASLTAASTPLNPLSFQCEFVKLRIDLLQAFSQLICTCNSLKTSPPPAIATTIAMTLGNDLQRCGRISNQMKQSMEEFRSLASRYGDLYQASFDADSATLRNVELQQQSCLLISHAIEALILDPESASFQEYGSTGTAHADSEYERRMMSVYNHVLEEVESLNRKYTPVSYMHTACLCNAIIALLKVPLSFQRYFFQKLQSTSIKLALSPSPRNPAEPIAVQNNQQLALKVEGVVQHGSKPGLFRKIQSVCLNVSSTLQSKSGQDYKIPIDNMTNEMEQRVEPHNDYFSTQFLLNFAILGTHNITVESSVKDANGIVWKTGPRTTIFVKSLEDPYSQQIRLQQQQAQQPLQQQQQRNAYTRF
inactive: lapatinib 0.01 | pictilisib -0.032 | crizotinib -0.07 | [1] -0.096 | duvelisib 0.01 | gandotinib -0.077 | tozasertib -0.01 | doramapimod 0.4 | bafetinib 0.141 | [2] 0.012 | nilotinib -0.02 | [3] -0.014 | dasatinib -0.004 | [4] -0.009 | [5] -0.008 | quisinostat -0.071 | tipifarnib 0.037 | [6] 0.088 | [7] 0.032 | [8] -0.002

HSPA8 (UniProt P11142)
UniProt P11142, sequence (P11142 whole entry, looked up): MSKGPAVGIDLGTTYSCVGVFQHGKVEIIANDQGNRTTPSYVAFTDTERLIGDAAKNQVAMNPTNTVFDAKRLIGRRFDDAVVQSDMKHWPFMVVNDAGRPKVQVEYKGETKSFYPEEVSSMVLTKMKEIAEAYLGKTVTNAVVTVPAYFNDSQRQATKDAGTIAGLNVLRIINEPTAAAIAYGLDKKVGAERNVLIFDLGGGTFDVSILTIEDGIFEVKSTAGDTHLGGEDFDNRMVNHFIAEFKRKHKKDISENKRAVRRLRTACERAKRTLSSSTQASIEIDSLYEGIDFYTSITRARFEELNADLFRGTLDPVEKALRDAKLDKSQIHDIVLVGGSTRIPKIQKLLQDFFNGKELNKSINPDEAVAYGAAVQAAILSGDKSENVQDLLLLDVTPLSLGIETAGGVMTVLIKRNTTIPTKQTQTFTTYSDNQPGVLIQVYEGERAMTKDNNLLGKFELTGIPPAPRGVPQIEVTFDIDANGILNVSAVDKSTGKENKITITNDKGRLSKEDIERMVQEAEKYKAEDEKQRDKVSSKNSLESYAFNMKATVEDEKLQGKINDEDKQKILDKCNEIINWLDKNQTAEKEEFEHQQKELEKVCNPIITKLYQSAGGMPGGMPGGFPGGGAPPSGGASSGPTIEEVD
inactive: lapatinib 0.004 | pictilisib 0.022 | crizotinib 0.023 | [1] 0.012 | duvelisib 0.005 | gandotinib -0.014 | tozasertib 0.006 | doramapimod 0.001 | bafetinib 0.059 | [2] -0.01 | nilotinib -0.01 | [3] 0.002 | dasatinib 0.013 | [4] 0.004 | [5] -0.007 | quisinostat 0.022 | tipifarnib 0 | [6] -0.024 | [7] -0.008 | [8] 0.003

HAUS5 (UniProt O94927)
inactive: lapatinib -0.036 | pictilisib -0.017 | crizotinib -0.071 | [1] 0.05 | duvelisib 0.044 | gandotinib -0.098 | tozasertib -0.002 | doramapimod 0.032 | bafetinib -0.042 | [2] -0.029 | nilotinib -0.014 | [3] 0.01 | dasatinib -0.071 | [4] -0.011 | [5] -0.015 | quisinostat -0.11 | tipifarnib 0.006 | [6] 0.079 | [7] 0.004 | [8] -0.02

KHDRBS1 (UniProt Q07666)
UniProt Q07666, sequence (Q07666 whole entry, looked up): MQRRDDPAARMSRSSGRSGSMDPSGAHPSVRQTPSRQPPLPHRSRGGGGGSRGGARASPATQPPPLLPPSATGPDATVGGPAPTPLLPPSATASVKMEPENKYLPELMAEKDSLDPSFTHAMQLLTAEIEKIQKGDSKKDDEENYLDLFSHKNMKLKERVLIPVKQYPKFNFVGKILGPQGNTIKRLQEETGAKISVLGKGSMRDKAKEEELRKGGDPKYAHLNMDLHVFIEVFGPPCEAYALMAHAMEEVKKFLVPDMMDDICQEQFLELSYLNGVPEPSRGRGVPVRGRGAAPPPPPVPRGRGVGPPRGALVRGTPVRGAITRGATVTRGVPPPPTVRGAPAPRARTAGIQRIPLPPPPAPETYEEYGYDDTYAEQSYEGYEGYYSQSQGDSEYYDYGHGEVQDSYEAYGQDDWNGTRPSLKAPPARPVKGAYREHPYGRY
inactive: lapatinib -0.035 | pictilisib 0.024 | crizotinib 0.025 | [1] 0.046 | duvelisib 0.005 | gandotinib -0.08 | tozasertib 0.008 | doramapimod -0.017 | bafetinib 0.039 | [2] -0.031 | nilotinib -0.032 | [3] -0.012 | dasatinib -0.048 | [4] -0.011 | [5] -0.003 | quisinostat 0.037 | tipifarnib 0.032 | [6] 0.005 | [7] 0.011 | [8] 0.028

HS1BP3 (UniProt Q53T59)
inactive: lapatinib 0.024 | pictilisib -0.019 | crizotinib 0.006 | duvelisib -0.047 | gandotinib 0.068 | tozasertib 0.021 | doramapimod -0.019 | bafetinib -0.048 | [2] 0.074 | nilotinib 0.021 | [3] -0.016 | dasatinib 0.023 | [4] -0.007 | [5] 0 | quisinostat -0.006 | tipifarnib 0.042 | [6] -0.019 | [7] 0.024 | [8] -0.014
active: [1] -0.253

HEATR6 (UniProt Q6AI08)
UniProt Q6AI08, sequence (Q6AI08 whole entry, looked up): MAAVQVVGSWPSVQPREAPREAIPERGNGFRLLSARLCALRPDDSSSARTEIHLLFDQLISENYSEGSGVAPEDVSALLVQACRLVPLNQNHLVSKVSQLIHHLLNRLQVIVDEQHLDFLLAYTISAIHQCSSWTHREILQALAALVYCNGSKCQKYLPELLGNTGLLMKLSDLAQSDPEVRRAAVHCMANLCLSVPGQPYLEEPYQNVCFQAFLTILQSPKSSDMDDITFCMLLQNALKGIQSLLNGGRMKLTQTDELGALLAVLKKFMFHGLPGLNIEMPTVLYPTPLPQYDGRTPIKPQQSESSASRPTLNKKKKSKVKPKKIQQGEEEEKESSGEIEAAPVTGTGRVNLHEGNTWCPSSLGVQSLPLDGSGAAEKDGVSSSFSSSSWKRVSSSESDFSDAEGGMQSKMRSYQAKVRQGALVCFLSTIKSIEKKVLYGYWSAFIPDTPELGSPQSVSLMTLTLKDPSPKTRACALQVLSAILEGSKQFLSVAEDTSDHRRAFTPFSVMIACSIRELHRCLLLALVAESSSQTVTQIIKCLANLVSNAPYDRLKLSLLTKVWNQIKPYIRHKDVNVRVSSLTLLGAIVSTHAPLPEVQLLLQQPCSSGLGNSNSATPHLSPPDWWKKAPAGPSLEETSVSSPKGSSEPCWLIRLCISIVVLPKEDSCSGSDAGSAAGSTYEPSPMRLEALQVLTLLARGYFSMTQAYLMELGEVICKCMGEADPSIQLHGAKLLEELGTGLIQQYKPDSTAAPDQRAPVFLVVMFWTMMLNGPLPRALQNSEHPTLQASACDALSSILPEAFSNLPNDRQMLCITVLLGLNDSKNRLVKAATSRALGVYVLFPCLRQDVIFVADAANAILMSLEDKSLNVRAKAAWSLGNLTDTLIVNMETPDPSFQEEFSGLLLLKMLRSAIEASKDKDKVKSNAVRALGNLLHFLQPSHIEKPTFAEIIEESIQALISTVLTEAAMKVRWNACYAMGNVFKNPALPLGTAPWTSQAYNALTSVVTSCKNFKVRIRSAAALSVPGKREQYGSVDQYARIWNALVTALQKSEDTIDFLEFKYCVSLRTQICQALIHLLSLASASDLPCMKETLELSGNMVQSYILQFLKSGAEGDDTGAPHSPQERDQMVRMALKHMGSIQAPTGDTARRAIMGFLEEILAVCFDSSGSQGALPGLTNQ
inactive: lapatinib -0.014 | pictilisib -0.033 | crizotinib -0.112 | [1] -0.037 | duvelisib 0.084 | gandotinib 0.003 | tozasertib -0.003 | doramapimod -0.011 | bafetinib 0.054 | [2] 0.045 | nilotinib -0.085 | [3] 0.022 | dasatinib -0.019 | [4] 0.022 | [5] 0 | quisinostat -0.008 | tipifarnib -0.06 | [6] 0.055 | [7] 0.041 | [8] 0.026

HDHD5 (UniProt Q9BXW7)
inactive: lapatinib 0.011 | pictilisib 0.012 | crizotinib -0.017 | [1] -0.147 | duvelisib 0.058 | gandotinib -0.005 | tozasertib 0.059 | doramapimod 0.131 | bafetinib 0.033 | [2] 0.116 | nilotinib 0.157 | [3] -0.081 | dasatinib 0.023 | [4] -0.052 | [5] -0.042 | quisinostat -0.026 | tipifarnib -0.008 | [6] 0.028 | [7] -0.014 | [8] -0.036

HMGN5 (UniProt P82970)
UniProt P82970, sequence (P82970 whole entry, looked up): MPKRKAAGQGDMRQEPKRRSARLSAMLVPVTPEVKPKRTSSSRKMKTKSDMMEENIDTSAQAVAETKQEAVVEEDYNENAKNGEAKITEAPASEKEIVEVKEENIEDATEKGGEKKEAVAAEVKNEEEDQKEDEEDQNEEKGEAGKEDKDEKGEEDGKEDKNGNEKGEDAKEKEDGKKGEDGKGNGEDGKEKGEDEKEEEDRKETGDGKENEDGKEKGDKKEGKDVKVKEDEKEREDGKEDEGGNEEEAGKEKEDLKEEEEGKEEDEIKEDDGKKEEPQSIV
inactive: lapatinib -0.058 | pictilisib 0.032 | crizotinib 0.046 | [1] 0.239 | duvelisib 0.018 | gandotinib -0.081 | tozasertib 0.02 | doramapimod -0.066 | bafetinib 0.013 | [2] -0.184 | nilotinib 0.029 | [3] 0.001 | dasatinib 0.03 | [4] 0.019 | [5] -0.003 | quisinostat 0.074 | tipifarnib 0.04 | [6] -0.042 | [7] -0.027 | [8] -0.003

GOLGA6B (UniProt A6NDN3)
inactive: lapatinib -0.105 | pictilisib -0.061 | crizotinib -0.193 | [1] -0.105 | duvelisib 0.121 | gandotinib 0.109 | tozasertib 0.027 | doramapimod -0.381 | bafetinib -0.04 | [2] 0 | nilotinib 0.039 | [3] -0.102 | dasatinib 0.009 | [4] -0.075 | [5] 0.161 | quisinostat -0.355 | tipifarnib 0.051 | [6] 0.106 | [7] -0.008 | [8] -0.082
